PRMT1 FP inh: PRMT1 (human) inhibition, primary screen; 1.3% of 370,000 active; AID 652257; recombinant PRMT1, activity-based probe fluorescence polarization; inhibition, % at 2.79 µM;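 active = inhibition above about 21% made by adding two undisclosed values, limit read from the data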
LEDGF integ inh: blocks HIV-1 LEDGF/p75-dependent DNA integration. 0.64% of 370,000 active. inhibition, % at 3.7 µM. AID 743269. TR-FRET IN-LEDGF/p75 DNA integration, Eu/Cy5;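 active = inhibition above the screen-wide mean plus 3 SD, cut at about 13% in these data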;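 also: signal is the Cy5 over europium emission ratio at 671 and 618 nm; 0% = plate median of compound wells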
MBD2 inh: blocks human MBD2 binding to methylated DNA; Q9UBB5; TR-FRET, MBD2 binding to methylated oligonucleotide; inhibition, % at 4.4 µM; 0.31% of 370,000 active; in the data active = inhibition above about 13%
Target sequence (Q9UBB5 whole entry, looked up): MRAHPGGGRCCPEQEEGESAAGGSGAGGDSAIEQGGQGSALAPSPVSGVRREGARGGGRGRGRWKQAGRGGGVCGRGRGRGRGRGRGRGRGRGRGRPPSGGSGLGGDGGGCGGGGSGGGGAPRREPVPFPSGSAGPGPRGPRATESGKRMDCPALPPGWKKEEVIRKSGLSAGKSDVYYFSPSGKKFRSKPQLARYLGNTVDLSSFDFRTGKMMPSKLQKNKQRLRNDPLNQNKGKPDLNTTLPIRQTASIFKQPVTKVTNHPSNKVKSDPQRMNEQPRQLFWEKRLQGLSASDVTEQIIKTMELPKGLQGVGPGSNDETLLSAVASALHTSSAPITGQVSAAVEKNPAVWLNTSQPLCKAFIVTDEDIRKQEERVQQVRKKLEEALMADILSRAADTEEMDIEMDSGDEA
UHRF1 MBD2 ctr: blocks human UHRF1 binding to methylated DNA; UHRF1 binding to methylated oligo, TR-FRET; inhibition, % at 4.4 µM; 0.75% of 370,000 active; AID 687016; in the data active = inhibition above about 21%;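 also: UHRF1 SRA domain binding a hemimethylated CpG hairpin DNA probe; 0% = median of test compound wells and 100% = reference inhibitor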
* = called active by the depositor. Shown are actives, neighbours in structure and some others; about 2.5% of the full set was active somewhere.

SMILES	PRMT1 FP inh	LEDGF integ inh	MBD2 inh	UHRF1 MBD2 ctr
CN(C)c1ccc(C(=S)N2CCN(c3ccc([N+](=O)[O-])cc3)CC2)cc1	22.6*	2.5	1.0	-5.1
O=Nc1c(O)[nH]c2ccc(Cl)c(Cl)c12	-2.2	6.9	-16.0	-11.5
COc1ccc(NC(=S)NCCCN2CCCC2)cc1Cl	10.7	1.6	-1.1	-1.1
Cc1ccccc1N1C(=O)C(Cl)=C(N2CCOCC2)C1=O	8.1	-0.9	2.3	0.3
O=C(/C=C/c1cccc(F)c1)NNC(=O)c1ccncc1	3.3	0.6	0.6	2.3
CN(C)CCCN(C(=O)c1ccco1)c1nc(-c2ccc(Cl)cc2)cs1	1.9	3.4	0.3	81.3*
CCOC(=O)C1=NOC2COC3(CCN(c4ncccn4)CC3)OCC12 (stereo not given)	4.4	-4.3	-0.3	6.4
O=S1(=O)CC(N2CCN(c3ccccn3)CC2)CN1Cc1ccccc1 (stereo not given)	3.0	-7.8	4.7	3.2
Cc1ccc2c(c1)c(C1=c3ccccc3=NC1=O)c(O)n2C	15.6	1.3	1.2	3.2
O=C1CSC(=S)N1/N=C/C=C/c1ccccc1	21.4*	4.4	-9.6	-9.8
O=C1COc2ccc(C(=O)COC(=O)CNS(=O)(=O)c3cccc(F)c3)cc2N1	-1.0	3.2	17.6*	20.2
COc1ccc(C(c2c(O)ccc3ccccc23)N2CCOCC2)c(OC)c1 (stereo not given)	67.4*	-3.4	0.3	-2.9
Cc1cccc(NC(=O)c2ccc(S(=O)(=O)NCc3ccco3)cc2)n1	-0.5	-1.0	3.1	30.3*
N#CC(C#N)=Cc1cccn1-c1ccc(C(=O)O)cc1	-0.7	6.5	12.3	42.5*
Cc1ccc(P(=O)(CSC(=N)N)c2ccc(C)cc2)cc1	69.7*	0.8	-4.7	-1.8
Cc1ccc(P(=O)(CO)c2ccc(C)cc2)cc1	1.1	-0.6	0.7	1.5
Cc1ccc(S(=O)(=O)N2CCN(C(C)C(=O)N3CCCc4ccccc43)CC2)cc1 (stereo not given)	-0.6	0.3	1.3	26.8*
CCC1(C)Cc2ccccc2/C(=C/C(=O)N2CCCCC2)N1 (stereo not given)	22.2*	-0.2	-1.3	7.9
O=C(COC(=O)c1ccc(CO)cc1)Nc1ccc(OC(F)F)cc1	3.2	-10.1	8.9	7.2
O=C(O)c1cnn2c(-c3ccc(F)cc3)ccnc12	-1.4	-0.6	3.6	3.1
Cc1ccc(NC(=S)NC(=O)CC2CC(C)(C)OC2=O)cc1 (stereo not given)	3.4	-2.9	3.2	62.3*
OC(COC(c1ccccc1)c1ccccc1)CN1CCN(c2ccccn2)CC1 (stereo not given)	4.2	0.8	7.6	23.4*
CNC(=O)c1c(C)nn(-c2ccc(F)c(Cl)c2)c1-c1cc(C)on1	4.8	-0.6	4.0	22.2*
COc1ccccc1C(CNC(=O)c1ccc(NS(=O)(=O)c2ccc3c(c2)OCCO3)cc1)N(C)C (stereo not given)	-5.4	2.0	-1.5	0.9
Cc1cc(C)c(NC(=O)CSc2nnc(-c3ccncc3)n2Cc2ccco2)c(Cl)c1	22.2*	4.2	1.9	-0.5
SMILES	PRMT1 FP inh	LEDGF integ inh	MBD2 inh	UHRF1 MBD2 ctr
COc1ccc(N2Cc3ccccc3/C2=N\C(=O)Nc2ccccc2)cc1	-5.7	3.0	2.3	22.4*
O=C1c2ccccc2-c2onc3ccc(Oc4ccccc4)c1c23	10.5	4.7	-1.6	-0.2
Cc1ccc2nc(-c3ccc(F)cc3)c(Cc3cccc(Cl)c3)n2c1	-5.0	4.8	-4.8	65.8*
COc1cccc(CCc2nnc(CCC(=O)N3CCN(Cc4ccccn4)CC3)o2)c1	0.1	5.1	0.9	-2.1
Cc1ccc(S(=O)(=O)NCc2ccccc2)cc1C(=O)N(C)CC(=O)Nc1ccccc1Br	6.3	-4.7	0.7	21.8*
Cc1cc(C)cc(C(O)c2ncc(-c3cccc(F)c3)[nH]2)c1 (stereo not given)	-1.2	-1.1	-4.8	-0.9
CCOc1ccc(N2C(=O)CC(NNc3nc4ccccc4s3)C2=O)cc1 (stereo not given)	2.9	-1.5	-3.4	-3.0
COc1c(C)cccc1C(=O)Nc1ccc(N2CCN(C(=O)c3ccccc3C)CC2)cc1	5.5	-2.7	3.4	27.4*
COc1ccc(CN2CCSCC2)c(C)c1C	3.2	-4.3	5.0	2.4
C[C@@H]1CN([C@@H](C)CO)C(=O)CCCn2cc(nn2)CO[C@H]1CN(C)C(=O)NC1CCCCC1	-2.8	-3.9	8.5	20.7*
COc1cc(C(O)CO)ccc1O (stereo not given)	1.0	1.8	7.8	1.3
COc1ccc(C2c3ccc4ccccc4c3Oc3ncn(CCN(C)C)c(=N)c32)cc1 (stereo not given)	3.2	3.8	5.4	0.2
O=c1c2ccccc2nc2n1CC/C2=C\N1CCN(c2ccc([N+](=O)[O-])cc2)CC1	1.6	3.8	-8.8	-7.1
O=C(NCC1CCCO1)C1CC(=O)N(c2ccc(Cl)cc2)C1 (stereo not given)	-1.1	2.3	-0.8	0.8
O=C1NCCN(CC2CCN(CCc3ccc(Cl)c(Cl)c3)CC2)C1=O	3.4	8.4	11.4	24.0*
O=C(NCc1ccccc1)C(c1ccncc1)N(C(=O)c1csnn1)c1ccccc1F (stereo not given)	-3.7	-3.5	-2.4	-0.2
COc1ccccc1CCc1nnc(CCC(=O)NCCOc2cccnc2)o1	-0.1	3.0	3.6	24.7*
C#Cc1ccc(NC(=O)C2(C)CCN2C(=O)C2(c3ccccc3)CCCC2)cc1 (stereo not given)	-1.3	-1.8	-2.4	0.3
C[C@@]12C(=O)N(CC3CC3)CC(=O)N1[C@H](C1CC1)[C@@H]1C(=O)N(c3ccccc3)C(=O)[C@@H]12	1.7	-0.9	-2.7	39.3*
Cc1ccccc1NC(=O)CC1SCCNC1=O (stereo not given)	22.0*	0.9	-0.3	-0.9
O=C(NCC1CCCO1)c1ccc2c(c1)N(Cc1ccccc1)C(=O)CS2=O (stereo not given)	24.0*	-0.9	1.0	0.3
CN1CCN(NC(=O)CN2C(=O)/C(=C/c3c(Cl)cccc3Cl)SC2=S)CC1	22.1*	-3.2	-8.1	-16.0
N#CC1=C(Nc2ccccc2Cl)SC(c2ccccc2O)NC1=O (stereo not given)	24.4*	-2.5	0.2	0.8
Fc1ccc(Cn2nnnc2CN2CCN(C3CCCCC3)CC2)cc1	3.5	0.0	-3.8	47.6*
CCOC1=C2CN(S(=O)(=O)c3ccc(C)cc3)[C@@H](c3cccs3)C[C@H]2[C@H]2C(=O)N(c3ccccc3)C(=O)[C@H]2C1	-0.5	2.7	-4.9	-1.1
SMILES	PRMT1 FP inh	LEDGF integ inh	MBD2 inh	UHRF1 MBD2 ctr
O=C(CCc1ccccc1)N[C@H]1[C@@H](OC(=O)c2cnccn2)CCC[C@@]12C(=O)N(Cc1ccccc1)c1ccccc12	-5.2	5.4	-8.1	0.0
COC(=O)c1ccc(S(=O)(=O)N(Cc2ccccc2)Cc2ccccc2)n1C	-1.8	-1.2	-5.2	61.5*
Brc1ccc(-c2nc3ccc(Br)cn3c2Cc2ccccc2)cc1	2.9	-1.1	7.8	20.9*
COc1cc(C2C(C#N)=C(N)OC3=C2C(=O)CC(C)(C)C3)cc2c1OCO2 (stereo not given)	-1.5	9.8	1.3	29.7*
O=C(Nc1cccc(Cl)c1Cl)c1csc([C@H]2C[C@H](O)[C@@H](CO)O2)n1	6.9	-2.0	1.9	-1.0
Cc1cc(NC(=O)CSc2nc3ccsc3c(=O)n2Cc2ccccn2)n[nH]1	18.2	-3.2	2.0	0.2
COc1ccc(NC(=O)Nc2ccccc2OC)cc1	1.6	-1.7	-2.7	-11.7
